Reference: PubChem BioAssay AID1159580 (chemical genetic matrix, 2015)
“And” between values parts separate entries of the source, which are not always exact repeats. Equal entries are not always repeated. Hit rate of the full screen: of about 5,500 compounds, about 2,000 (36%) were called active. Inconclusive results (about 18%) are left out. No stated cut-off is given here; in the data, active means normalized growth mostly below about 0.91 (no sharp cut-off); inconclusive means no clear call, values can overlap the other calls; inactive means mostly above about 0.92. Some of the results follow.

Assay: chemical genetic growth profiling, strain panel (AID 1159580);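 further: tested at 20 µM; growth read once vehicle control cultures reached saturation at 30 °C; 1 = growth at the plate median or of vehicle wells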
Settings: S. cerevisiae deletion strains, growth OD

Measured: normalized growth

Nc1ccc(S(=O)(=O)Nc2ccccn2)cc1
inactive: locus YAL013W, strain DEP1, stronger effect = lower value 1.02 | locus YAL021C, strain ccr4, stronger effect = lower value 1 | locus YAL026C, strain drs2, stronger effect = lower value 1.01 | locus YAL030W, strain snc1, stronger effect = lower value 1.01 | locus YBL061C, strain skt5, stronger effect = lower value 1.01 | locus YBR009C, strain hhf1, stronger effect = lower value 0.983 | locus YBR021W, strain FUR4, stronger effect = lower value 1.04 | locus YBR023C, strain chs3, stronger effect = lower value 1.01 | locus YBR171W, strain sec66, stronger effect = lower value 1.01 | locus YBR229C, strain ROT2, stronger effect = lower value 1.01 | locus YBR231C, strain swc5, stronger effect = lower value 1.03 | locus YBR279W, strain paf1, stronger effect = lower value 1.01 | locus YCL011C, strain gbp2, stronger effect = lower value 0.99 | locus YCL016C, strain dcc1, stronger effect = lower value 1 | locus YCL029C, strain bik1, stronger effect = lower value 1 | locus YCL069W, strain vba3, stronger effect = lower value 1 | locus YCR088W, strain abp1, stronger effect = lower value 1 | locus YDL005C, strain med2, stronger effect = lower value 1.02 | locus YDL035C, strain GPR1, stronger effect = lower value 1.01 | locus YDL040C, strain nat1, stronger effect = lower value 1.01 | locus YDL074C, strain BRE1, stronger effect = lower value 1.02 | locus YDL101C, strain DUN1, stronger effect = lower value 1 | locus YDL134C, strain PPH21, stronger effect = lower value 1.01 | locus YDL185W, strain tfp1, stronger effect = lower value 0.982 | locus YDL192W, strain arf1, stronger effect = lower value 0.996 | locus YDR001C, strain nth1, stronger effect = lower value 1.01 | locus YDR069C, strain doa4, stronger effect = lower value 1.02 | locus YDR101C, strain arx1, stronger effect = lower value 0.987 | locus YDR137W, strain rgp1, stronger effect = lower value 1.01 | locus YDR159W, strain sac3, stronger effect = lower value 0.986 | locus YDR162C, strain NBP2, stronger effect = lower value 1 | locus YDR195W, strain ref2 1.04 | locus YDR297W, strain sur2, stronger effect = lower value 1.01 | locus YDR318W, strain mcm21, stronger effect = lower value 0.988 | locus YDR334W, strain swr1, stronger effect = lower value 1.01 | locus YDR335W, strain msn5, stronger effect = lower value 1.01 | locus YDR388W, stronger effect = lower value 0.988 | locus YDR392W, strain spt3, stronger effect = lower value 0.951 | locus YDR502C, strain sam2, stronger effect = lower value 0.996 | locus YEL003W, strain gim4, stronger effect = lower value 1.02 | locus YEL037C, strain rad23, stronger effect = lower value 1.01 | locus YEL061C, strain CIN8 (second series), stronger effect = lower value 1.01 | locus YEL061C, strain CIN8, stronger effect = lower value 1.01 | locus YER015W, strain faa2, stronger effect = lower value 1.02 | locus YER016W, strain bim1, stronger effect = lower value 0.996 | locus YER110C, stronger effect = lower value 0.993 | locus YER111C, strain swi4, stronger effect = lower value 1.01 | locus YER155C, strain BEM2 (second series), stronger effect = lower value 1.01 | locus YER155C, strain BEM2, stronger effect = lower value 1.01 | locus YER167W, strain BCK2, stronger effect = lower value 1 | locus YFR010W, strain ubp6, stronger effect = lower value 1.02 | locus YGL078C, strain dbp3, stronger effect = lower value 1 | locus YGL086W, strain mad1, stronger effect = lower value 1 | locus YGL167C, strain pmr1, stronger effect = lower value 1.02 | locus YGL173C, strain kem1, stronger effect = lower value 1.02 | locus YGL227W, strain vid30, stronger effect = lower value 1.02 | locus YGL240W, strain doc1, stronger effect = lower value 1.02 | locus YGL248W, strain PDE1, stronger effect = lower value 1.02 | locus YGL253W, strain hxk2, stronger effect = lower value 0.999 | locus YGR135W, strain pre9, stronger effect = lower value 1.01 | locus YGR229C, strain SMI1, stronger effect = lower value 1.02 | locus YGR252W, strain gcn5, stronger effect = lower value 1.03 | locus YHR013C, strain ard1, stronger effect = lower value 1.01 | locus YHR027C, strain rpn1, stronger effect = lower value 1.01 | locus YHR030C, strain SLT2, stronger effect = lower value 1.01 and 0.97 | locus YHR079C, strain IRE1 (second series), stronger effect = lower value 0.992 | locus YHR079C, strain IRE1, stronger effect = lower value 0.985 | locus YHR094C, strain hxt1, stronger effect = lower value 0.99 | locus YHR129C, strain ARP1, stronger effect = lower value 1.02 | locus YHR142W, strain chs7, stronger effect = lower value 0.98 | locus YHR200W, strain rpn10, stronger effect = lower value 0.986 | locus YIL066C, strain RNR3, stronger effect = lower value 1.01 | locus YIL073C, strain SPO22, stronger effect = lower value 0.989 | locus YIL125W, strain kgd1, stronger effect = lower value 0.983 | locus YIR030C, strain dcg1, stronger effect = lower value 0.996 | locus YJL092W, strain hpr5, stronger effect = lower value 1.02 | locus YJL095W, strain BCK1 (second series), stronger effect = lower value 1.01 | locus YJL095W, strain BCK1, stronger effect = lower value 1.02 and 0.979 | locus YJL115W, strain asf1, stronger effect = lower value 1.01 | locus YJL129C, strain trk1, stronger effect = lower value 1.02 | locus YJL134W, strain LCB3, stronger effect = lower value 1 | locus YJL154C, strain vps35, stronger effect = lower value 1.02 | locus YJL164C, strain tpk1, stronger effect = lower value 0.972 | locus YJL166W, strain qcr8, stronger effect = lower value 1.02 | locus YJL168C, strain set2, stronger effect = lower value 0.99 | locus YJL187C, strain SWE1 (second series), stronger effect = lower value 1.01 | locus YJR043C, strain POL32, stronger effect = lower value 1 | locus YJR066W, strain TOR1, stronger effect = lower value 0.928
